Holding throughout (assay): DAPPL (digital affinity profiling via proximity ligation, sequencing); 10 mM Tris-HCl pH 7.5, 50 mM NaCl, 1 mM DTT, 4% glycerol, room temperature, 30 min; GST-TFs on glutathione beads, 16-mer random dsDNA library, 0.1% formaldehyde crosslink after washing; high values mean tight binding
Common to all, as to conditions: protein: recombinant; tags: N-terminal GST; dsDNA, one strand shown

Test [1] deals with T1, FLI1 (Homo sapiens, UniProt Q01543 1-452).
T1 sequence: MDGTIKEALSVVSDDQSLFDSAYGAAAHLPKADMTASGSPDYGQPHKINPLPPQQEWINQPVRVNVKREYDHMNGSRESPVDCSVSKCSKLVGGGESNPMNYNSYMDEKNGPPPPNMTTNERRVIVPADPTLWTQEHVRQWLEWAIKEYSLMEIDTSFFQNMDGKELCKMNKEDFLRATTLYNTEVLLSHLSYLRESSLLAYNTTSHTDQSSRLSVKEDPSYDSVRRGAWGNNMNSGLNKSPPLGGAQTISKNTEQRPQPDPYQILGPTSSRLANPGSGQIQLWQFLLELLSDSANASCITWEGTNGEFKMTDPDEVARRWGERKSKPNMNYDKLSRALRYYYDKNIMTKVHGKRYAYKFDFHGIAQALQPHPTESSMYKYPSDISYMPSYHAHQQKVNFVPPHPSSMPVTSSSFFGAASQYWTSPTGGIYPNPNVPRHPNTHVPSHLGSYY
An outline of the steps: (§1)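 Pools were built from human transcription factors expressed in yeast as GST fusions, captured on glutathione beads and DNA-barcoded, along with a tag-only sample. Incubation with 200 nmole of a 16-mer random double-stranded DNA library lasted 30 min at room temperature in Tris/NaCl/DTT/glycerol buffer, and was followed by washing, 0.1% formaldehyde crosslinking, proximity ligation, PCR amplification and Illumina NextSeq500 sequencing. Binding signal is the quotient of each hexamer's read frequency for a factor and its frequency for the tag-only sample.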

For test [2], the target named is T2, ELK1 (Homo sapiens, UniProt P19419 1-428).
T2 sequence: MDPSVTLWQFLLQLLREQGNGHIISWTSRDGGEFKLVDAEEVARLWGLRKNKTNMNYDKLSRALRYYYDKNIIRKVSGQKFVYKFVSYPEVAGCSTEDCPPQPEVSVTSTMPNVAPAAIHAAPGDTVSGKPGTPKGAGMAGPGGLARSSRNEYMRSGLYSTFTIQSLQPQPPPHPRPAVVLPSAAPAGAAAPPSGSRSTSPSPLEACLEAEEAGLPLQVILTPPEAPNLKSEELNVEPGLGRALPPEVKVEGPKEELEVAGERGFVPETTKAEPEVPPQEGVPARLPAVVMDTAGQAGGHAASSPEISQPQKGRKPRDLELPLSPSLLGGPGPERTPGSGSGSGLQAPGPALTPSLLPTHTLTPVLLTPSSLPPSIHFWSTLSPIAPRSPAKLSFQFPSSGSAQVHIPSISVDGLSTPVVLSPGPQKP
An outline of the steps:
as §1

Test [3] concerns the target T3, GABPA (Homo sapiens, UniProt Q06546 1-454).
T3 sequence: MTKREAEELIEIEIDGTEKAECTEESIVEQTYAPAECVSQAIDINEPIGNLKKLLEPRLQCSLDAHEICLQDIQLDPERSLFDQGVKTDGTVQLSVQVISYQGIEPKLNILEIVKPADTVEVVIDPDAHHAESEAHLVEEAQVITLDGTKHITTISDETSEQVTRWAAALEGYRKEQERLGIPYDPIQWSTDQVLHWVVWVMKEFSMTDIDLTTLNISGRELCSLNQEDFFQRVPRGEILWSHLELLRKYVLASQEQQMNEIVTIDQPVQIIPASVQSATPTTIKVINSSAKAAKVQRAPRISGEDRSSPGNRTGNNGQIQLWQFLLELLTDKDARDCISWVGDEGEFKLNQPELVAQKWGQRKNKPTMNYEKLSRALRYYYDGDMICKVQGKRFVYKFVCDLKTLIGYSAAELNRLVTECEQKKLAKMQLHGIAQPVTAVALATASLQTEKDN
An outline of the steps: as §1

The target of test [4] is T4, ERG (Homo sapiens, UniProt P11308 1-479).
T4 sequence: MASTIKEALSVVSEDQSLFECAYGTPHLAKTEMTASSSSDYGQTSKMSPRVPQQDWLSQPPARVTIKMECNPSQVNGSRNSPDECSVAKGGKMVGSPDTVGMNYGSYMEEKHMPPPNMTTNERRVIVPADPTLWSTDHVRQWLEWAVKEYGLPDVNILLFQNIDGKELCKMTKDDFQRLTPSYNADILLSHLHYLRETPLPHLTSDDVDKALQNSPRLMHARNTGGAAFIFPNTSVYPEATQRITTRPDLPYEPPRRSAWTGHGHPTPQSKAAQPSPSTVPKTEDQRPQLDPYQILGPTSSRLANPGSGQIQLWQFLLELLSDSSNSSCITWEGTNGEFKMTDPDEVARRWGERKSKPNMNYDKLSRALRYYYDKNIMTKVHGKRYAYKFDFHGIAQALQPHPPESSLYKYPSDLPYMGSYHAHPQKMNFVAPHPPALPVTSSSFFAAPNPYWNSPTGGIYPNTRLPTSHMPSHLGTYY
Summed up:
as §1

Test [5] has as its target ELF1 (Homo sapiens, UniProt P32519 1-619). An outline of the steps:
as §1

In test [6] the target is T5, EHF (Homo sapiens, UniProt Q9NZC4 1-300).
T5 sequence: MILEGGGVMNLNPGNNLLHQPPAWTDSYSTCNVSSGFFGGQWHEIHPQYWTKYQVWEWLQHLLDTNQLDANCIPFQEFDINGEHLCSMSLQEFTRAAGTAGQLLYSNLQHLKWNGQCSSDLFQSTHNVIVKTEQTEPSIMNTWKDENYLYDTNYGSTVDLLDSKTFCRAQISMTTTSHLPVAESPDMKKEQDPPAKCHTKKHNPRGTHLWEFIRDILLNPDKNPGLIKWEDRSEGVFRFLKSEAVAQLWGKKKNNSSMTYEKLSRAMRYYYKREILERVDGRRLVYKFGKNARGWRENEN
Summed up:
as §1

Test [7] deals with SPI1 (Homo sapiens, UniProt P17947 1-270). Summed up: as §1
For test [8], the target named is SPIB (Homo sapiens, UniProt Q01892 1-262). Summed up:
as §1

Test [9] has as its target T6, ELK3 (Homo sapiens, UniProt P41970 1-407).
T6 sequence: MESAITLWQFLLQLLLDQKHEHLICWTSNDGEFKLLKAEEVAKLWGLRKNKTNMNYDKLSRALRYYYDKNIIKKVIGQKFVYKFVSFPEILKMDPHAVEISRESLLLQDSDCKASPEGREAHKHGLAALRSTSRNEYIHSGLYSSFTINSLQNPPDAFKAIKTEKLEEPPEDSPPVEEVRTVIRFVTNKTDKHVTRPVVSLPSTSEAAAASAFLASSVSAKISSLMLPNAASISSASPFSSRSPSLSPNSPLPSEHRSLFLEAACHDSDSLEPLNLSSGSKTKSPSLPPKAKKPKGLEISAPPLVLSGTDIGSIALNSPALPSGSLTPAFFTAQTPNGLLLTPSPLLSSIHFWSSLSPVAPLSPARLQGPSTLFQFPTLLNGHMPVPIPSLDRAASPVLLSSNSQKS
Summed up:
as §1

Chain of ELF1 (P32519 whole entry): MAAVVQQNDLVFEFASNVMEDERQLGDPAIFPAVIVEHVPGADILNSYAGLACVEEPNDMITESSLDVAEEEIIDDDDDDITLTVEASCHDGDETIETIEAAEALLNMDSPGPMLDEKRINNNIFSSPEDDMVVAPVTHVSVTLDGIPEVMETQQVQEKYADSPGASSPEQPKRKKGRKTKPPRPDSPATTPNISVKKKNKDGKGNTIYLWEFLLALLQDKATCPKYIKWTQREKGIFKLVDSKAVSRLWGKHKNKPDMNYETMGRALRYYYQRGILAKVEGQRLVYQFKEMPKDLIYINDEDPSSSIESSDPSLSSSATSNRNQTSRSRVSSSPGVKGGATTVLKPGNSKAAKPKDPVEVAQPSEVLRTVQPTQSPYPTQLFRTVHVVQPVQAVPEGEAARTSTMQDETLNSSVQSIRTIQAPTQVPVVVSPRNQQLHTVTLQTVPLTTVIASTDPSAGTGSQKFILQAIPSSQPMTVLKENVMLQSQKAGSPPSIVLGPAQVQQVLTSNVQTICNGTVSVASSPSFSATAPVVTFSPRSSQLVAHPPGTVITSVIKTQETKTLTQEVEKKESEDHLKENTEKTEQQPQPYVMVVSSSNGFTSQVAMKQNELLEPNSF
Chain of SPIB (Q01892 whole entry): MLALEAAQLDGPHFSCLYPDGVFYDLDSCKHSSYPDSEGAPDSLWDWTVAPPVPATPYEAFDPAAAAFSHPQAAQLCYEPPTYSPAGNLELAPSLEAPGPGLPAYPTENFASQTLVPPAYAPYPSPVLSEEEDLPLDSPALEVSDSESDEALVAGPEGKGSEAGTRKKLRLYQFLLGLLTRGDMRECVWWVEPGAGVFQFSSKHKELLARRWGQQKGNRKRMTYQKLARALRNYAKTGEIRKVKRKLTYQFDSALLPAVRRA

As for CTCCAC, the binding signal in test [1] is 1.56 fold enrichment (6-mer frequency, TF over GST control); in [2], 1.41 fold enrichment (6-mer frequency, TF over GST control); in test [3], 1.46 fold enrichment (6-mer frequency, TF over GST control); in test [4] it was 1.37 fold enrichment (6-mer frequency, TF over GST control); in [5] it was 1.38 fold enrichment (6-mer frequency, TF over GST control); in test [6] it was 1.32 fold enrichment (6-mer frequency, TF over GST control). The binding signal in test [7] is 1.55 fold enrichment (6-mer frequency, TF over GST control); in [8], 1.32 fold enrichment (6-mer frequency, TF over GST control); in test [9], 1.54 fold enrichment (6-mer frequency, TF over GST control).
With CTTGCT, the binding signal was 1.51 fold enrichment (6-mer frequency, TF over GST control) in test [1]; 1.35 fold enrichment (6-mer frequency, TF over GST control) in [2]; 1.38 fold enrichment (6-mer frequency, TF over GST control) in test [3]; 1.21 fold enrichment (6-mer frequency, TF over GST control) in test [4]; 1.33 fold enrichment (6-mer frequency, TF over GST control) in test [5]; 1.25 fold enrichment (6-mer frequency, TF over GST control) in [6]. Also, the binding signal in [7] is 1.44 fold enrichment (6-mer frequency, TF over GST control); in test [8], 1.34 fold enrichment (6-mer frequency, TF over GST control); in test [9], 1.25 fold enrichment (6-mer frequency, TF over GST control).
On to CCCCAT, for which the binding signal in test [1] was 1.37 fold enrichment (6-mer frequency, TF over GST control); in [2], 1.24 fold enrichment (6-mer frequency, TF over GST control); in test [3], 1.26 fold enrichment (6-mer frequency, TF over GST control); in test [4], 1.34 fold enrichment (6-mer frequency, TF over GST control); in test [5], 1.31 fold enrichment (6-mer frequency, TF over GST control); in test [6], 1.27 fold enrichment (6-mer frequency, TF over GST control). In addition, the binding signal in [7] is 1.46 fold enrichment (6-mer frequency, TF over GST control); in [8] it was 1.18 fold enrichment (6-mer frequency, TF over GST control); in test [9], 1.2 fold enrichment (6-mer frequency, TF over GST control).
Take TACCCT: the binding signal in test [1] was 1.33 fold enrichment (6-mer frequency, TF over GST control); in test [2] it was 1.34 fold enrichment (6-mer frequency, TF over GST control); in test [3] it was 1.21 fold enrichment (6-mer frequency, TF over GST control); in test [4], 1.31 fold enrichment (6-mer frequency, TF over GST control); in test [5], 1.36 fold enrichment (6-mer frequency, TF over GST control); in [6], 1.38 fold enrichment (6-mer frequency, TF over GST control). The binding signal in test [7] was 1.36 fold enrichment (6-mer frequency, TF over GST control); in test [8], 1.3 fold enrichment (6-mer frequency, TF over GST control); in [9] it was 1.41 fold enrichment (6-mer frequency, TF over GST control).
For GGACCT, the binding signal was 1.42 fold enrichment (6-mer frequency, TF over GST control) in [1]; 1.37 fold enrichment (6-mer frequency, TF over GST control) in test [2]; 1.41 fold enrichment (6-mer frequency, TF over GST control) in [3]; 1.33 fold enrichment (6-mer frequency, TF over GST control) in test [4]; 1.35 fold enrichment (6-mer frequency, TF over GST control) in [5]; 1.35 fold enrichment (6-mer frequency, TF over GST control) in test [6]. Moreover, the binding signal in test [7] was 1.28 fold enrichment (6-mer frequency, TF over GST control); in test [8], 1.33 fold enrichment (6-mer frequency, TF over GST control); in test [9], 1.37 fold enrichment (6-mer frequency, TF over GST control).
Turning to ATATCC, the binding signal in [1] is 2.59 fold enrichment (6-mer frequency, TF over GST control); in test [2] it was 2.88 fold enrichment (6-mer frequency, TF over GST control); in test [3] it was 2.45 fold enrichment (6-mer frequency, TF over GST control); in test [4], 3.33 fold enrichment (6-mer frequency, TF over GST control); in [5], 2.56 fold enrichment (6-mer frequency, TF over GST control); in test [6], 2.58 fold enrichment (6-mer frequency, TF over GST control). The binding signal in test [7] is 2.43 fold enrichment (6-mer frequency, TF over GST control); in test [8], 2.82 fold enrichment (6-mer frequency, TF over GST control); in [9] it was 2.72 fold enrichment (6-mer frequency, TF over GST control).
Consider TCACGT, for which the binding signal in test [1] is 1.28 fold enrichment (6-mer frequency, TF over GST control); in test [2] it was 1.3 fold enrichment (6-mer frequency, TF over GST control); in [3] it was 1.31 fold enrichment (6-mer frequency, TF over GST control); in test [4], 1.29 fold enrichment (6-mer frequency, TF over GST control); in [5], 1.17 fold enrichment (6-mer frequency, TF over GST control); in [6], 1.14 fold enrichment (6-mer frequency, TF over GST control). Besides, the binding signal is 1.24 fold enrichment (6-mer frequency, TF over GST control) in test [7]; 1.18 fold enrichment (6-mer frequency, TF over GST control) in test [8]; 1.16 fold enrichment (6-mer frequency, TF over GST control) in test [9].
